PMC7862700, “An all-to-all approach to the identification of sequence-specific readers for epigenetic DNA modifications on cytosine”

Assays:
Assay in all cases: DAPPL (digital affinity profiling via proximity ligation, sequencing); 10 mM Tris-HCl pH 7.5, 50 mM NaCl, 1 mM DTT, 4% glycerol, room temperature, 30 min; GST-TFs on glutathione beads, 16-mer random dsDNA library, 0.1% formaldehyde crosslink after washing; high values mean tight binding
Conditions in all cases: protein: recombinant; tags: N-terminal GST; dsDNA, one strand shown
FLI1 = target: T1, FLI1 (Homo sapiens, UniProt Q01543 1-452)
T1 sequence: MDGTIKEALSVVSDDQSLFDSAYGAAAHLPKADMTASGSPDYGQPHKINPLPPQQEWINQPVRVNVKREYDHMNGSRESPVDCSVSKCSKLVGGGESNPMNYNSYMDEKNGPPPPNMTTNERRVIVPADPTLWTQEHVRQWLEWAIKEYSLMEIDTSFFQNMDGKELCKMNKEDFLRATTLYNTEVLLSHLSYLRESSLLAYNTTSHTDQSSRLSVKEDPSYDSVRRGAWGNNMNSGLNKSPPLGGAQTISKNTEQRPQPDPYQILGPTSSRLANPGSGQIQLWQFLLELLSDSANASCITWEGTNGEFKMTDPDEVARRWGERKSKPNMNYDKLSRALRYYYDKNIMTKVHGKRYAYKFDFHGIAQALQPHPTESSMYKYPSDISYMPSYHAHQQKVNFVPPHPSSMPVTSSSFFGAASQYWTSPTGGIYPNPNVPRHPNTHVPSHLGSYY
Outline: (§1)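 The binding signal reported is, for every hexamer, its read frequency for a factor over its read frequency for the tag-only sample. Reads came from pools of yeast-expressed, GST-fused human transcription factors on glutathione beads, barcoded with DNA and mixed with that sample, which were incubated with 200 nmole of a random double-stranded 16-mer DNA library in Tris/NaCl/DTT/glycerol buffer at room temperature for 30 min. After washing, the pools were crosslinked with 0.1% formaldehyde, proximity-ligated with BsaI/T4 ligase for 1 h at 37 °C, PCR-amplified and sequenced on an Illumina NextSeq500.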

ELK1 = target: T2, ELK1 (Homo sapiens, UniProt P19419 1-428)
T2 sequence: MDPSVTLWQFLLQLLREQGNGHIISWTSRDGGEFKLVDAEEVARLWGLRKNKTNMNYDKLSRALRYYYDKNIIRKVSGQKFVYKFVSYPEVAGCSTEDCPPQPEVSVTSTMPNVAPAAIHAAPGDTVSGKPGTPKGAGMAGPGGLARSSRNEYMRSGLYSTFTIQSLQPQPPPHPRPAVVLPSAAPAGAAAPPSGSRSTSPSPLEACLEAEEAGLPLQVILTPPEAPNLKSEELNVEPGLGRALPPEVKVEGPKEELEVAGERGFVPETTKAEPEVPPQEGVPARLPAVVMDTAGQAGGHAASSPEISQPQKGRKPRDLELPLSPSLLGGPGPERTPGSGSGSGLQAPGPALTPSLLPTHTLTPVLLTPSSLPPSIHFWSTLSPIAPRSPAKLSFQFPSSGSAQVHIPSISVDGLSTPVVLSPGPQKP
Outline: as §1

GABPA = target: T3, GABPA (Homo sapiens, UniProt Q06546 1-454)
T3 sequence: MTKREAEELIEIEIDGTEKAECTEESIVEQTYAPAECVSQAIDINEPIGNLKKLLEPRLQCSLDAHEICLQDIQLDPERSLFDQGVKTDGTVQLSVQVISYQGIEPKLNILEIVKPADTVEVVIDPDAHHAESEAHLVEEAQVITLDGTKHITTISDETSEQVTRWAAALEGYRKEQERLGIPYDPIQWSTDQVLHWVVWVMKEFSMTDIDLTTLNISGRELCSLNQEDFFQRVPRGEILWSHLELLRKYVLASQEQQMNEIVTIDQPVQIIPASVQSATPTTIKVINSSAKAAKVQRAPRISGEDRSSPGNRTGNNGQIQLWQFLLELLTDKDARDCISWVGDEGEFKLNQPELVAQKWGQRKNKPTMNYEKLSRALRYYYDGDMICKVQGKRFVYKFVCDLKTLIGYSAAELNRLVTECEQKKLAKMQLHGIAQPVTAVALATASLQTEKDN
Outline: as §1

ERG = target: T4, ERG (Homo sapiens, UniProt P11308 1-479)
T4 sequence: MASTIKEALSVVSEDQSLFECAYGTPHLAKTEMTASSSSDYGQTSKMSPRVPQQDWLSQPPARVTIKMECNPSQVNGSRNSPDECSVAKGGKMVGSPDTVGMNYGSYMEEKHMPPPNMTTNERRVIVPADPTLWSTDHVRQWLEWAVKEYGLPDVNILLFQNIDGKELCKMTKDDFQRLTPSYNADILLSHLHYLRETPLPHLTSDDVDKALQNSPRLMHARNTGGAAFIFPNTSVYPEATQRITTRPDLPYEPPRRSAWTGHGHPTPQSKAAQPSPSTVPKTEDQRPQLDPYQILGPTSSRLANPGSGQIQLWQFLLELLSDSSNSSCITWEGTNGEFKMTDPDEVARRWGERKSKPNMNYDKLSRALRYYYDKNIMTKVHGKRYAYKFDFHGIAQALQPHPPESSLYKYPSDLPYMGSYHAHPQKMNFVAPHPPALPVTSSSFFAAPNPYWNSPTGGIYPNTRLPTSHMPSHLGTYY
Outline: as §1

ELF1 = ELF1 (Homo sapiens, UniProt P32519 1-619)
Outline: as §1

EHF = target: T5, EHF (Homo sapiens, UniProt Q9NZC4 1-300)
T5 sequence: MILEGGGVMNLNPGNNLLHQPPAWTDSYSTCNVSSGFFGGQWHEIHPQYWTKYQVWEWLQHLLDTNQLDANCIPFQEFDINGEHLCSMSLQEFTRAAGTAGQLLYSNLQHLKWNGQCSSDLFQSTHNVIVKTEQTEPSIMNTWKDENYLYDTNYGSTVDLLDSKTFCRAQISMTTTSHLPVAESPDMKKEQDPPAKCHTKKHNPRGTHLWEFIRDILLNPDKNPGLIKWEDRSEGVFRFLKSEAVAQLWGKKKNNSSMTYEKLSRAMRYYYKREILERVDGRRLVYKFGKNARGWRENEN
Outline: as §1

SPI1 = SPI1 (Homo sapiens, UniProt P17947 1-270)
Outline: as §1

SPIB = SPIB (Homo sapiens, UniProt Q01892 1-262)
Outline: as §1

ELK3 = target: T6, ELK3 (Homo sapiens, UniProt P41970 1-407)
T6 sequence: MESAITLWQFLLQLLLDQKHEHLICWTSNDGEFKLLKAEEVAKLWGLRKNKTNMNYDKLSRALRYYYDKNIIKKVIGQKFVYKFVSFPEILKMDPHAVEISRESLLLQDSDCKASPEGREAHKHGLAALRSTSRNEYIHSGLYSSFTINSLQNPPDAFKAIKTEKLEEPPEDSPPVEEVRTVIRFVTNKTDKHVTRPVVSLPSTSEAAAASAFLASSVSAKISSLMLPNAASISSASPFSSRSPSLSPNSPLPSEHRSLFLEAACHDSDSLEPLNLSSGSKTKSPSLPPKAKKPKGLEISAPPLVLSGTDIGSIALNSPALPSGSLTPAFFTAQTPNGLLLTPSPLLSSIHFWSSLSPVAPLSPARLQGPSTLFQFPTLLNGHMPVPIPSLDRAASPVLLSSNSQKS
Outline: as §1

Chain of ELF1 (P32519 whole entry): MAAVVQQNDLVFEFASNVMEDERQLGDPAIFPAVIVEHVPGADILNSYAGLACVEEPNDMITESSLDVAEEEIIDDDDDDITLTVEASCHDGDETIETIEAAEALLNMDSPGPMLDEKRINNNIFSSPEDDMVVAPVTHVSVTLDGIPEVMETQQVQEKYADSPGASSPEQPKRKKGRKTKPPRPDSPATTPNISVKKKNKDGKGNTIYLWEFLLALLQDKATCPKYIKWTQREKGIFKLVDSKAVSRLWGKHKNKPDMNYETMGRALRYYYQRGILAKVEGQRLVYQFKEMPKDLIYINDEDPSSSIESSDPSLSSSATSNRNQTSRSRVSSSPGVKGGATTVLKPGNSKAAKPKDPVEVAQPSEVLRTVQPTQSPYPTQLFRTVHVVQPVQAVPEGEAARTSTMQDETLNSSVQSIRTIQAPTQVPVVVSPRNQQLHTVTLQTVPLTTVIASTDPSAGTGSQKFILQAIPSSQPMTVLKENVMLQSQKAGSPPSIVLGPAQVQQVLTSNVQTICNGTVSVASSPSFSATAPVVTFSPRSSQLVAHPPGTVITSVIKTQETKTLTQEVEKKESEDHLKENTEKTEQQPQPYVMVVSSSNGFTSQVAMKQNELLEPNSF
Chain of SPIB (Q01892 whole entry): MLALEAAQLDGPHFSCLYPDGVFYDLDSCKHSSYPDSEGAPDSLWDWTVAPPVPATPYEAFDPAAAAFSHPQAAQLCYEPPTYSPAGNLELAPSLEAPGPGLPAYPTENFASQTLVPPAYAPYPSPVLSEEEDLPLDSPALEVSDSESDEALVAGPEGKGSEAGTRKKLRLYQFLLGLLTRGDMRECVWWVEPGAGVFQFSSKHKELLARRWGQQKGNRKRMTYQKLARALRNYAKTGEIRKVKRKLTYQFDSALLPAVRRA

Row | Sequence | binding signal (FLI1) | binding signal (ELK1) | binding signal (GABPA) | binding signal (ERG) | binding signal (ELF1) | binding signal (EHF) | binding signal (SPI1) | binding signal (SPIB) | binding signal (ELK3)
1 | TCAATA | 1.21 fold enrichment (6-mer frequency, TF over GST control) | 1.17 fold enrichment (6-mer frequency, TF over GST control) | 1.24 fold enrichment (6-mer frequency, TF over GST control) | 1.14 fold enrichment (6-mer frequency, TF over GST control) | 1.17 fold enrichment (6-mer frequency, TF over GST control) | 1.14 fold enrichment (6-mer frequency, TF over GST control) | 1.23 fold enrichment (6-mer frequency, TF over GST control) | 1.06 fold enrichment (6-mer frequency, TF over GST control) | 1.2 fold enrichment (6-mer frequency, TF over GST control)
2 | CCGTTC | 1.32 fold enrichment (6-mer frequency, TF over GST control) | 1.38 fold enrichment (6-mer frequency, TF over GST control) | 1.39 fold enrichment (6-mer frequency, TF over GST control) | 1.38 fold enrichment (6-mer frequency, TF over GST control) | 1.46 fold enrichment (6-mer frequency, TF over GST control) | 1.5 fold enrichment (6-mer frequency, TF over GST control) | 1.39 fold enrichment (6-mer frequency, TF over GST control) | 1.47 fold enrichment (6-mer frequency, TF over GST control) | 1.4 fold enrichment (6-mer frequency, TF over GST control)
3 | CTTCGT | 1.34 fold enrichment (6-mer frequency, TF over GST control) | 1.45 fold enrichment (6-mer frequency, TF over GST control) | 1.38 fold enrichment (6-mer frequency, TF over GST control) | 1.3 fold enrichment (6-mer frequency, TF over GST control) | 1.3 fold enrichment (6-mer frequency, TF over GST control) | 1.36 fold enrichment (6-mer frequency, TF over GST control) | 1.39 fold enrichment (6-mer frequency, TF over GST control) | 1.32 fold enrichment (6-mer frequency, TF over GST control) | 1.4 fold enrichment (6-mer frequency, TF over GST control)
4 | TTAGCA | 1.21 fold enrichment (6-mer frequency, TF over GST control) | 1.19 fold enrichment (6-mer frequency, TF over GST control) | 1.16 fold enrichment (6-mer frequency, TF over GST control) | 1.3 fold enrichment (6-mer frequency, TF over GST control) | 1.18 fold enrichment (6-mer frequency, TF over GST control) | 1.21 fold enrichment (6-mer frequency, TF over GST control) | 1.15 fold enrichment (6-mer frequency, TF over GST control) | 1.15 fold enrichment (6-mer frequency, TF over GST control) | 1.17 fold enrichment (6-mer frequency, TF over GST control)
5 | CTGTAT | 1.35 fold enrichment (6-mer frequency, TF over GST control) | 1.28 fold enrichment (6-mer frequency, TF over GST control) | 1.31 fold enrichment (6-mer frequency, TF over GST control) | 1.18 fold enrichment (6-mer frequency, TF over GST control) | 1.24 fold enrichment (6-mer frequency, TF over GST control) | 1.3 fold enrichment (6-mer frequency, TF over GST control) | 1.23 fold enrichment (6-mer frequency, TF over GST control) | 1.31 fold enrichment (6-mer frequency, TF over GST control) | 1.31 fold enrichment (6-mer frequency, TF over GST control)
6 | CCTTAC | 1.31 fold enrichment (6-mer frequency, TF over GST control) | 1.35 fold enrichment (6-mer frequency, TF over GST control) | 1.37 fold enrichment (6-mer frequency, TF over GST control) | 1.31 fold enrichment (6-mer frequency, TF over GST control) | 1.34 fold enrichment (6-mer frequency, TF over GST control) | 1.28 fold enrichment (6-mer frequency, TF over GST control) | 1.28 fold enrichment (6-mer frequency, TF over GST control) | 1.33 fold enrichment (6-mer frequency, TF over GST control) | 1.22 fold enrichment (6-mer frequency, TF over GST control)
7 | TATCTT | 1.46 fold enrichment (6-mer frequency, TF over GST control) | 1.31 fold enrichment (6-mer frequency, TF over GST control) | 1.38 fold enrichment (6-mer frequency, TF over GST control) | 1.26 fold enrichment (6-mer frequency, TF over GST control) | 1.36 fold enrichment (6-mer frequency, TF over GST control) | 1.3 fold enrichment (6-mer frequency, TF over GST control) | 1.3 fold enrichment (6-mer frequency, TF over GST control) | 1.28 fold enrichment (6-mer frequency, TF over GST control) | 1.24 fold enrichment (6-mer frequency, TF over GST control)
8 | TCACTT | 1.56 fold enrichment (6-mer frequency, TF over GST control) | 1.78 fold enrichment (6-mer frequency, TF over GST control) | 1.52 fold enrichment (6-mer frequency, TF over GST control) | 1.8 fold enrichment (6-mer frequency, TF over GST control) | 1.66 fold enrichment (6-mer frequency, TF over GST control) | 1.67 fold enrichment (6-mer frequency, TF over GST control) | 2.11 fold enrichment (6-mer frequency, TF over GST control) | 1.82 fold enrichment (6-mer frequency, TF over GST control) | 1.69 fold enrichment (6-mer frequency, TF over GST control)
